Results on five compounds are retold here after PubChem BioAssay.

Assay [1] is described as follows: yeast TOR pathway RPL19A-GFP modulators, primary screen, cell-based, S. cerevisiae, multiplex flow cytometry (AID 1862; in the data active = percent of DMSO control GFP below about 86%;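 note: lower values mimic rapamycin by blocking the RPL19A rise seen in DMSO cells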). The conditions noted are these: S. cerevisiae RPL19A-GFP strain, flow cytometry fluorescence, 3 h; at 10 µM; stronger effect = lower value.
A short description of assay [2]: modulators of MEP2-GFP levels in yeast, primary screen, S. cerevisiae, multiplex flow cytometry (AID 1867;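 active = GFP response, as percent of the DMSO control, above the screen-wide mean plus 3 SD, about 139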;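 note: median GFP channel fluorescence of barcode-gated MEP2-GFP cells measured by flow cytometry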). The note with it: S. cerevisiae MEP2-GFP strain, 3 h, at 10 µM, stronger effect = higher value, 100% means same as DMSO wells. A general note: In flow cytometry, cells or beads pass a laser one at a time.
Assay [3] in a line: modulators of CIT2-GFP expression in yeast, primary screen, S. cerevisiae, GFP fusion, multiplex flow cytometry (AID 1870;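 active = percent response above a set limit, the screen-wide mean plus 3 SD, cut at about 130% in these data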;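 note: barcoded CIT2-GFP strain pooled with four other GFP strains with rapamycin as positive control; median GFP fluorescence per well over plate mean of DMSO wells so 100% = DMSO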). The conditions noted are these: 3 h, at 10 µM, stronger effect = higher value.
Assay [4] is described as follows: modulators of LAP4-GFP expression in yeast, primary screen, S. cerevisiae, multiplex flow cytometry (AID 1873;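 active = GFP signal, as percent of the solvent control, above the screen mean plus 3 SD, about 149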). The note with it: 3 h, at 10 µM, stronger effect = higher value.
Assay [5] can be described thus: modulators of AGP1-GFP expression in yeast TOR pathway, primary screen, cell-based, multiplex flow cytometry, S. cerevisiae (AID 1887;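 active = GFP signal above the screen-wide mean plus 3 SD, that is over about 124.5% of the solvent control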;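 note: AGP1-GFP fusion strain of S. cerevisiae within a five-strain barcoded multiplex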). The note with it: 3 h, at 10 µM, stronger effect = higher value.
A short description of assay [6]: inhibitors of CD8+ T cell-vesicle binding, pilot screen, LFA-1/ICAM-1 modulator project, MLPCN validation set, flow cytometry (AID 2523;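 active = response below a set limit, under 55% cells CD8-positive and vesicle-bound, and CD8 cells' 90th-percentile brightness under 279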;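 for vesicle binding response: mean PE anti-B7-1 fluorescence of CD8+ cells relative to row control; 100% = QL9-loaded vesicles with DMSO vehicle in the same plate row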). The note with it: 2C mouse CD8+ T cells, at 7 µM, stronger effect = lower value; double positive events: measured here: CD8+/vesicle+ event percentage.
Assay [7] addresses Integrin beta-1 (Homo sapiens) + Integrin alpha-4 (Homo sapiens) (UniProt P13612+P05556). The assay is described as follows: inhibition of HUTS-21 binding to VLA-4, pilot screen, VLA-4 allosteric modulator project, U937 cells, HUTS-21 mAb, flow cytometry, validation set (AID 2674;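 active = inhibition above 50%, about 3 SD of the validation set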;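 note: antibody binding induced by the VLA-4 ligand LDV present at three times its Kd; 0% = LDV ligand with antibody and no compound and 100% = antibody without LDV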). The note with it: HUTS-21 LIBS mAb binding, at 6.7 µM, stronger effect = higher value, binding induced by LDV ligand.

Assay [8] in a line: superoxide lowering in aged yeast cells, pilot screen, validation compound set (AID 2706;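 active = superoxide response below 65% of plate, a cut near 3 SD across the whole screen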;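 note: yeast exposed to compound for one week at 30 degrees C before staining; 100% = mean of all compound wells on the same plate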). The conditions noted are these: S. cerevisiae aging, superoxide DHE fluorescence; at 10 µM; stronger effect = lower value.
Assay [9] addresses Beta-adrenergic receptor kinase 1 (Homo sapiens) (UniProt P25098). The assay can be described thus: GRK2 binders displacing RNA aptamer, biochemical, validation, human GRK2, bead flow cytometry (AID 488806;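 active = aptamer binding inhibition above 30%, about 3 SD of noise from non-fluorescent compounds; inactive = inhibition at or below 30%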). The note with it: bead-bound GRK2, FAM-aptamer displacement, at 10 µM, stronger effect = higher value.
Assay [10] addresses Beta-2 adrenergic receptor (Homo sapiens) (UniProt P07550). The assay can be described thus: beta2AR agonists driving receptor internalization, pilot screen, cell-based, FAP fluorogen, flow cytometry, validation set (AID 504459).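 Note: agonist-driven loss of surface beta2AR via internalization measured by FAP dye flow cytometry.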 The conditions noted are these: Am2.2-beta2AR cells, FAP surface receptor flow cytometry; at 10 µM; stronger effect = higher value.
For assay [11], the target named is AP-2 complex subunit beta (Homo sapiens) (UniProt P63010). The assay can be described thus: inhibitors of arrestin peptide binding to AP2, pilot screen, biochemical, validation set, GST-AP2 beads, flow cytometry (AID 504541;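 active = inhibition above 54%, about 3 SD of non-fluorescent compounds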;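 note: AP2 carries R879A mutation and is captured from E. coli lysate; bead-bound FITC arrestin peptide fluorescence measuring arrestin peptide binding to AP2; 0% = DMSO wells and 100% = excess unlabeled arrestin peptide control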). The conditions noted are these: FITC arrestin peptide, at 10 µM, stronger effect = higher value, AP2 beta2 appendage fragment, R879A mutant.
Chain of AP-2 complex subunit beta (Homo sapiens) (P63010 whole entry, looked up, the tested form may be a part, one chain of several): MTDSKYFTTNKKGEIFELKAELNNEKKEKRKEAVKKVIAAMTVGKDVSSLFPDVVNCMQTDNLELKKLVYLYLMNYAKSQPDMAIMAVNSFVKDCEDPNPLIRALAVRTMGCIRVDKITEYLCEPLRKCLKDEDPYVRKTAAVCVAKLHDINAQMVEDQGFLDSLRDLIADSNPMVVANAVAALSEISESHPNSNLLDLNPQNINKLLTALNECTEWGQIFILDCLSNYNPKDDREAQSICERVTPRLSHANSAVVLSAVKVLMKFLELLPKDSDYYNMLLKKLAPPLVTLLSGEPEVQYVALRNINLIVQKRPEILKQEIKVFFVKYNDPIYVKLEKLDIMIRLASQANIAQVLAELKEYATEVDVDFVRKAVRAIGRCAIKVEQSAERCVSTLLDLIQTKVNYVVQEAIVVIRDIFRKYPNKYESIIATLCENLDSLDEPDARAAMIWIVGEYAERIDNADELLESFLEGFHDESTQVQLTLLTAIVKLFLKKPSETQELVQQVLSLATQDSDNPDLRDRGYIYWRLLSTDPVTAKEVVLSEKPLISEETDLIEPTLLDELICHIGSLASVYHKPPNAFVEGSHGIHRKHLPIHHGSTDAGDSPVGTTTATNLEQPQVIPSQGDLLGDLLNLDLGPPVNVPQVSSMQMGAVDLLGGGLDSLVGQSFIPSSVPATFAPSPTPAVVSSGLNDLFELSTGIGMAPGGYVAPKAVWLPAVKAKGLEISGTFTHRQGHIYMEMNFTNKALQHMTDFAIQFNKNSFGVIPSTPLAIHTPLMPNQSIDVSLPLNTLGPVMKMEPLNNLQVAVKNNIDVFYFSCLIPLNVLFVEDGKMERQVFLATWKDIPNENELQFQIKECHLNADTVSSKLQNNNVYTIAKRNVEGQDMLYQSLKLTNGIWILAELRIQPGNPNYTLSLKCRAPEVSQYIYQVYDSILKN
The nature of assay [12]: yeast V-ATPase proton transport modulators, S. cerevisiae, pHLuorin, HTS validation (AID 504600; in the data active = response above about 15%;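 note: plate controls were DMSO for no effect and reference compound for full effect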). The conditions noted are these: S. cerevisiae pHLuorin cytosolic pH, at 10 µM, stronger effect = higher value.
Assay [13] concerns anti-desmoglein-3 scFv antibody binding to human DSG3. The assay can be described thus: inhibitors of anti-DSG3 scFv binding to DSG3, pilot screen, biochemical, validation compound set, bead-based, flow cytometry (AID 588368;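 active = binding below the plate cutoff, the plate median minus 3 SD, with a reading above zero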;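 note: signal is the median channel fluorescence of bead-bound GFP antibody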). The note with it: Protein G beads, DSG3-Fc, scFv-GFP binding, at 10 µM, stronger effect = lower value.
In assay [14] the target is ATP-binding cassette sub-family B member 6 (Homo sapiens) (UniProt Q9NP58). The assay can be described thus: ABCB6 transporter inhibitors, pilot screen, K562-ABCB6 cells, flow cytometry, validation set (AID 588550;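 active = inhibition above the screen-wide mean plus 3 SD, about 51%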;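 note: 0% = DMSO wells and 100% = benzethonium chloride 70 µM positive control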). The note with it: K562-ABCB6 porphyrin accumulation, 1 h, at 10 µM, stronger effect = higher value.
Chain of ATP-binding cassette sub-family B member 6 (Homo sapiens) (Q9NP58 whole entry, looked up): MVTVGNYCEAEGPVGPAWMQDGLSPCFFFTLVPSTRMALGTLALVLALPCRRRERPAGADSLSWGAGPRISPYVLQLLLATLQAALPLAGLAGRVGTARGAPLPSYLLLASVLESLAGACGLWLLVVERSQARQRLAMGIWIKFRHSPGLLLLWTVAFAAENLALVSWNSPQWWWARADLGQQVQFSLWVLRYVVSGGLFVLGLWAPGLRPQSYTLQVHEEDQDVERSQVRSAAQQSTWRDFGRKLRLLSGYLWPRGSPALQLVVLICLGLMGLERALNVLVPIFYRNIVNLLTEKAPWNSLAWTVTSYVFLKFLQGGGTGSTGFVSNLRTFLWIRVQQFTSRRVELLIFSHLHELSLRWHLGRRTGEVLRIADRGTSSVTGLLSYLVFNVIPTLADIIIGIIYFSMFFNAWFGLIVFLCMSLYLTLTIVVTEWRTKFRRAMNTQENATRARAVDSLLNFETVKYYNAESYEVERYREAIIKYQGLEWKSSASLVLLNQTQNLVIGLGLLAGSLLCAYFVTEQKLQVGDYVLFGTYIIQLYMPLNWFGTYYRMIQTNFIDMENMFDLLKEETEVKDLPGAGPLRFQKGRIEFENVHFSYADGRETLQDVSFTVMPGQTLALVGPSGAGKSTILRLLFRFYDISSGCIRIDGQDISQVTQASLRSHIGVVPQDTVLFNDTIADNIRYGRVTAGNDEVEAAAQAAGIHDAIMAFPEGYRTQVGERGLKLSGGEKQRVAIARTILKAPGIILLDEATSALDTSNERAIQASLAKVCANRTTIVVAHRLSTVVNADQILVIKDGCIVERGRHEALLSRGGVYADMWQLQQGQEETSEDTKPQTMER
Assay [15] in a line: promoters of myeloid differentiation in arrested cells, primary screen, cell-based, GFP/MAC1 double positive, flow cytometry, validation set (AID 588685;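 active = differentiation response of at least 50%, scaled between solvent and reference control, from cells with both markers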;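 note: compound exposure lasts four days before antibody staining and flow analysis; 0% = DMSO wells and 100% = 5 µM fulvestrant positive control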). The conditions noted are these: ER-HoxA9 marrow cells, stronger effect = higher value, normalized: vehicle 0, fulvestrant 100.
Assay [16] can be described thus: inhibitors of fungal efflux pumps CDR1, CDR2, MDR1, pilot screen, validation compound set, multiplex, phenotypic (AID 588506;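 active = efflux inhibition above 0.42, the validation set average plus 4 SD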;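 note: Nile Red retained in cells so higher fluorescence means more efflux inhibition; 0 = negative control wells and 1 = enniatin B 25 µM full block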). The conditions noted are these: S. cerevisiae pump-expressing triplex, Nile Red efflux flow cytometry; at 10 µM; stronger effect = higher value; the pumps come from Candida albicans.

Values joined by “and” are separate entries in the source; they are usually repeats but may differ in a detail not shown here. Identical values can stand only once. Records with an inconclusive call do not appear. Active and inactive are the calls of the source.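 Rule for the calls, unless noted: active = percent response above 42, roughly 3 SD of non-fluorescent test compounds; inactive = the rest.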

Chain of Beta-2 adrenergic receptor (Homo sapiens) (P07550 whole entry, looked up): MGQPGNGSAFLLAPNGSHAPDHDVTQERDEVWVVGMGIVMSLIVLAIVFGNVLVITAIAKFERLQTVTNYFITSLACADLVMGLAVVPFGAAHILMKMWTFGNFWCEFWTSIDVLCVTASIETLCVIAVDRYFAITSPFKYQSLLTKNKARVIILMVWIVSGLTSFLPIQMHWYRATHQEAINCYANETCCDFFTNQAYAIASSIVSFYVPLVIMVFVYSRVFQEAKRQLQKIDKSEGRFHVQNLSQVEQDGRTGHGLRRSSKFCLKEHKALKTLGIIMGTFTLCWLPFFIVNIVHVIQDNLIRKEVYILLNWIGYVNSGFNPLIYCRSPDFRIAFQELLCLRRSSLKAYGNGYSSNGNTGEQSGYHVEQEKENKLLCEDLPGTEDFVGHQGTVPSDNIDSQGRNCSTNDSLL
Chain of Beta-adrenergic receptor kinase 1 (Homo sapiens) (P25098 whole entry, looked up): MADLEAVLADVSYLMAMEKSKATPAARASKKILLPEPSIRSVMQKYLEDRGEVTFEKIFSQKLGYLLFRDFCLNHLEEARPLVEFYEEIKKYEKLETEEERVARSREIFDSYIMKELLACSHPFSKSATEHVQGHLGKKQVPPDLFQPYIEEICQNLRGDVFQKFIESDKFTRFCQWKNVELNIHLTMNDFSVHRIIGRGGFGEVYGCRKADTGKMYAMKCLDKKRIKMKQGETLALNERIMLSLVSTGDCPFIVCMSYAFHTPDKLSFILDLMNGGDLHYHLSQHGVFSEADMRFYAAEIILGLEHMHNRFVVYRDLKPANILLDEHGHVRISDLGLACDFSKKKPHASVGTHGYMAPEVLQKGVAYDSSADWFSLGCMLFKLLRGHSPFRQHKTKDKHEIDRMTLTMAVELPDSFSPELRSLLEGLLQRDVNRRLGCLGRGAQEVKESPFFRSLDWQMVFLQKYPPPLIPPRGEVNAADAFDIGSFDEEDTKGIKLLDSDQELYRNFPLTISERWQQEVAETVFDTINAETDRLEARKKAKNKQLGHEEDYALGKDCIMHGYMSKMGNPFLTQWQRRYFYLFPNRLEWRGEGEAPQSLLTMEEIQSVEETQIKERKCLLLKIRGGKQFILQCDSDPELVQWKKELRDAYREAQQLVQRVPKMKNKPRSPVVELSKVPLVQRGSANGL
Chain of Integrin beta-1 (Homo sapiens) + Integrin alpha-4 (Homo sapiens) (P05556 whole entry, looked up): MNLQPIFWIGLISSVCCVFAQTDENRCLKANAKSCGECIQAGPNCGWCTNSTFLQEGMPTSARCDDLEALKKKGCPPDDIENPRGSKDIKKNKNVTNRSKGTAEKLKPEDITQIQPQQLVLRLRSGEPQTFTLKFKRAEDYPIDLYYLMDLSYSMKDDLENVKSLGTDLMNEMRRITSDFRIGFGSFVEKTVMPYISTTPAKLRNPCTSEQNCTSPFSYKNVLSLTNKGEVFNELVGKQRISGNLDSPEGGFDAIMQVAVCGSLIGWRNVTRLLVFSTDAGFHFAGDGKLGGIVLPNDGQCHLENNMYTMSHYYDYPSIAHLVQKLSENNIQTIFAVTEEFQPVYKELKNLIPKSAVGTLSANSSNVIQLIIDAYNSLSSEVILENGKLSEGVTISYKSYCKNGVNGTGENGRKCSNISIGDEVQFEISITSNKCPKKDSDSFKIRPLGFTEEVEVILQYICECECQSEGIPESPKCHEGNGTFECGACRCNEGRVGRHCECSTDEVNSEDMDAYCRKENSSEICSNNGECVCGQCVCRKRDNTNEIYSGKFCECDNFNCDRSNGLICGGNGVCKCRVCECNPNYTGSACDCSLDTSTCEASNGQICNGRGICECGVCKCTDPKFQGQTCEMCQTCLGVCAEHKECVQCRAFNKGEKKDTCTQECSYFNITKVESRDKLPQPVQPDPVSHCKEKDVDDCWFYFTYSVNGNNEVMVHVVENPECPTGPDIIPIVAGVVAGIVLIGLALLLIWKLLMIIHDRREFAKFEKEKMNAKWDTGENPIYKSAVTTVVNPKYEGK
Chain of Integrin beta-1 (Homo sapiens) + Integrin alpha-4 (Homo sapiens) (P13612 whole entry, looked up): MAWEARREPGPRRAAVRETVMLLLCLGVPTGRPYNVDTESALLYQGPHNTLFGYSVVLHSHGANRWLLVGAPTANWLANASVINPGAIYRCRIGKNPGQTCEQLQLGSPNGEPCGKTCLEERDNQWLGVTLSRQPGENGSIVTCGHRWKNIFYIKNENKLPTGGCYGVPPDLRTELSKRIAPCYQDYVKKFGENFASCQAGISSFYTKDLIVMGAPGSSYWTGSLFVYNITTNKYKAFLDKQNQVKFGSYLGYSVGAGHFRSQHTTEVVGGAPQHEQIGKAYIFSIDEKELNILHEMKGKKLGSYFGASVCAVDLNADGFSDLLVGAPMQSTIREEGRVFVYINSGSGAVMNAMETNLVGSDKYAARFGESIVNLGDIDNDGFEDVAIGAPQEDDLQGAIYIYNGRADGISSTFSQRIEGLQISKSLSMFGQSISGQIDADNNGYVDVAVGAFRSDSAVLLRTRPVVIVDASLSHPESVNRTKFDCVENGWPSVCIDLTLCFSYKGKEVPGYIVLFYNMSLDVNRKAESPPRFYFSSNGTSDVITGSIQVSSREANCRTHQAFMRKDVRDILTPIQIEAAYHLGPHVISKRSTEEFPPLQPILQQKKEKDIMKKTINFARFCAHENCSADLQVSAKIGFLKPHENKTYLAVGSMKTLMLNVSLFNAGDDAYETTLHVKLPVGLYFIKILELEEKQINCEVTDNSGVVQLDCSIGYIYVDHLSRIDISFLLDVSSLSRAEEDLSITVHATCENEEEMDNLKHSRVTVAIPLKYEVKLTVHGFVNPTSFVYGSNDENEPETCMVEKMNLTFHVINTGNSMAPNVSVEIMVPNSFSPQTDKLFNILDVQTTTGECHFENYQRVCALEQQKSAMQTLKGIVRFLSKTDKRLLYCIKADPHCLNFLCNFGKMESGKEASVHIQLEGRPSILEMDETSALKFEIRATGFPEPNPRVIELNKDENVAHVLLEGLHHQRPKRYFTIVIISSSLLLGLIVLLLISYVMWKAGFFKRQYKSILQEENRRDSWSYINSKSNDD

Broadly, the inhibition is the change of the read-out against control, counted positive when it falls. For `CC1(C)S[C@@H]2[C@H](NC(=O)[C@H](N)c3ccccc3)C(=O)N2[C@H]1C(=O)O`, in [1], the percent of DMSO control GFP was 94.2% (inactive) and 101% (inactive). In addition, the GFP response vs DMSO is 112% (inactive) and 102% (inactive) in assay [2]; 73.2% (inactive) and 108% (inactive) in assay [4]. For the same compound, in assay [3], the percent response of DMSO control was 110% (inactive) and 102% (inactive). In assay [5], the GFP response, % of DMSO is 93.1% (inactive) and 112% (inactive). In addition, in assay [6], the double positive events is 68.4% and 59.6%. In addition, the vesicle binding response in [6] is 234% (inactive) and 191% (inactive). For the same compound, the inhibition in [7] is 6.46% (inactive) and 15.1% (inactive); in [11] it was 0.2% (inactive) and -9.24% (inactive); in [14], 4% (inactive) and 0% (inactive). Also, in assay [8], the superoxide response (% of plate) was 95.9% (inactive) and 95% (inactive). Moreover, the aptamer binding inhibition in [9] was 4% (inactive) and 7% (inactive). The response in [10] is -4.57% (inactive) and -17.9% (inactive); in assay [12], 4.43% (inactive) and -37.5% (inactive). Further, the binding (% of control) in assay [13] is 108% (inactive) and 102% (inactive). Also, in assay [15], the differentiation response was -1.64% (inactive) and -7.94% (inactive).

For `COc1ccc2c(c1OC)C(C1c3c(cc4c(c3OC)OCO4)CCN1C)OC2=O` (stereo not drawn), the percent of DMSO control GFP in [1] was 107% (inactive). Besides, the GFP response vs DMSO in [2] is 93% (inactive); in assay [4] it was 88.7% (inactive). Further, the percent response of DMSO control in assay [3] was 121% (inactive). Moreover, the GFP response, % of DMSO in assay [5] is 111% (inactive). The same compound yielded a double positive events in assay [6] of 60.6%. Besides, in assay [6], the vesicle binding response is 54.2% (inactive). Besides, the results for the inhibition in assay [7], in assay [11] and in [14] were -23.3% (inactive), -1.99% (inactive) and 6% (inactive), respectively. The superoxide response (% of plate) in assay [8] is 95.3% (inactive). Besides, the aptamer binding inhibition in [9] was 1% (inactive). Also, the response in assay [10] is -7.53% (inactive); in assay [12], 2.98% (inactive). Further, the binding (% of control) in [13] is 98.9% (inactive). Further, the efflux inhibition (fraction of control) in assay [16] was 0.02 (inactive). The differentiation response in [15] was -2.69% (inactive).

As for `COc1c(O)ccc2c1CN1CCc3cc4c(cc3C1C2)OCO4` (stereo not drawn), in assay [1], the percent of DMSO control GFP was 107% (inactive). The GFP response vs DMSO was 112% (inactive) in [2] and 130% (inactive) in assay [4]. Also, the percent response of DMSO control in assay [3] is 93.9% (inactive). In assay [5], the GFP response, % of DMSO is 103% (inactive). The same compound gave a double positive events in assay [6] of 61.6%. Besides, the vesicle binding response in [6] is 157% (inactive). Further, the superoxide response (% of plate) in assay [8] is 92.6% (inactive). The aptamer binding inhibition in assay [9] was 1% (inactive). Also, the response in assay [10] was 24.6% (inactive); in assay [12], -1.39% (inactive). Besides, the inhibition in assay [11] is 30.3% (inactive); in [14], -25% (inactive). Besides, the binding (% of control) in assay [13] was 99.7% (inactive). Besides, in assay [16], the efflux inhibition (fraction of control) was 0.66 (active). The differentiation response in [15] is 23.2% (inactive).

For `Cc1nc(N)sc1C(=O)N/N=C/c1ccco1`, the percent of DMSO control GFP in [1] was 105% (inactive). Besides, the GFP response vs DMSO is 107% (inactive) in assay [2] and 114% (inactive) in [4]. Also, the percent response of DMSO control in assay [3] is 109% (inactive). For the same compound, the GFP response, % of DMSO in [5] is 115% (inactive). In assay [6], the double positive events was 62.5%. In addition, the vesicle binding response in [6] is 145% (inactive). The inhibition is -3.77% (inactive) in assay [7], 6.36% (inactive) in assay [11] and -15% (inactive) in assay [14]. For the same compound, the superoxide response (% of plate) in assay [8] was 89.3% (inactive). Also, the aptamer binding inhibition in assay [9] was -1% (inactive). Moreover, the response in [10] was -0.95% (inactive); in assay [12], -5.39% (inactive). Also, the binding (% of control) in assay [13] is 105% (inactive). Moreover, in [16], the efflux inhibition (fraction of control) is 0.08 (inactive). Also, in assay [15], the differentiation response was -4.57% (inactive).

In the case of `O=C(c1ccc(Cl)cc1)C1CCCN(C(=O)/C=C/c2ccccn2)C1` (stereo not drawn), in [1], the percent of DMSO control GFP was 92.4% (inactive). For the same compound, the GFP response vs DMSO in [2] is 102% (inactive); in assay [4], 137% (inactive). Besides, in assay [3], the percent response of DMSO control is 97.7% (inactive). The GFP response, % of DMSO in [5] was 115% (inactive). For the same compound, the double positive events in assay [6] amounted to 57.5%. Further, in assay [6], the vesicle binding response was 280% (inactive). Moreover, the figures for the inhibition in assay [7], in assay [11] and in [14] were -1.12% (inactive), -19.4% (inactive) and -2% (inactive), respectively. In assay [8], the superoxide response (% of plate) is 91.6% (inactive). The aptamer binding inhibition in [9] was -3% (inactive). In addition, the response is -44.8% (inactive) in assay [10] and 2.11% (inactive) in [12]. For the same compound, the binding (% of control) in assay [13] is 106% (inactive). In assay [16], the efflux inhibition (fraction of control) was 0 (inactive). Also, the differentiation response in assay [15] is -1.05% (inactive).
